Biological target: ZSCAN21
Assay: pooled miR-30 sensor sort-seq; sequence = guide strand
Settings: shRNA
Also: reference of the scale not given here.

Q: TAATGTTTCTTCCTTAACTAGA was tested. Which sensor-assay potency score (higher = more potent) did it give?
A: -0.759

Q: How did the sensor-assay potency score (higher = more potent) turn out when TGATACAAACTCTATCACCGGA was run?
A: 0.695

Q: With TGGATCTTGAGCGAACTCCTGC as the sequence, how does the sensor-assay potency score (higher = more potent) read?
A: -0.804

Q: For ATATATAACGTCTCTCTCCTGG, which sensor-assay potency score (higher = more potent) is on record?
A: 0.19

Q: TACTCAATCTGCAATCTCGGAC was tested. Which sensor-assay potency score (higher = more potent) did it give?
A: -0.338

Biological target: ZSCAN2
Assay: as above
Settings: shRNA

Q: With TTCATTCTCAAACATGTCTTGA as the sequence, how does the sensor-assay potency score (higher = more potent) read?
A: -0.592

Q: How did the sensor-assay potency score (higher = more potent) turn out when TTAGATTGGAGTTGTAACTAAA was run?
A: -0.577

Q: For TTGAGGAGGTTGGAGCTCCAGC, which sensor-assay potency score (higher = more potent) is on record?
A: -0.932

Q: Which sensor-assay potency score (higher = more potent) does the source give for TTGTAACTAAAGCTTTCGCCGC here?
A: -0.979

Q: How did the sensor-assay potency score (higher = more potent) turn out when TATCTCAAAATCACTGTCCTGA was run?
A: 0.962

Q: With TAGTATACAAAAGCTACCCGAC as the sequence, how does the sensor-assay potency score (higher = more potent) read?
A: -0.627

Q: How did the sensor-assay potency score (higher = more potent) turn out when TTTCCGAGAATATCTTACGTGA was run?
A: -0.583

Q: How did the sensor-assay potency score (higher = more potent) turn out when TAAAATTTGAACCATCACTAAA was run?
A: -1.38

Q: Which sensor-assay potency score (higher = more potent) does the source give for TTCACTGTCCTGAAGGGTCTGG here?
A: 0.109

Q: How did the sensor-assay potency score (higher = more potent) turn out when TTGTAGTATTTCTCTCCTGTGT was run?
A: -0.38

Q: How did the sensor-assay potency score (higher = more potent) turn out when TAAAGCTTTTTCCACATTCATC was run?
A: -1.45

Q: For TACAGCACTGTCCTGAAGGGTC, which sensor-assay potency score (higher = more potent) is on record?
A: -0.556

Biological target: ZSWIM5
Assay: as above
Settings: shRNA

Q: Which sensor-assay potency score (higher = more potent) does the source give for TTCTGTAGCACAGGTCACCAAC here?
A: -1.2

Q: For TAGCAATCTTGAATGCATCTTG, which sensor-assay potency score (higher = more potent) is on record?
A: 0.435

Q: TTGTCTGTCATGTTTGTTCCTT was tested. Which sensor-assay potency score (higher = more potent) did it give?
A: -0.0787

Q: For TTGAGGTTGTCGATGAACTGGG, which sensor-assay potency score (higher = more potent) is on record?
A: -0.0434

Q: With TAGCTCATCGTCCAGCTGCAGC as the sequence, how does the sensor-assay potency score (higher = more potent) read?
A: -1.21

Q: With TAGTCTTTCACTTTCCCGCTGG as the sequence, how does the sensor-assay potency score (higher = more potent) read?
A: 0.269

Q: How did the sensor-assay potency score (higher = more potent) turn out when TAGTGAATACTGTTCGTCTTGG was run?
A: -0.686

Q: TTGCACTAGCTCATCGTCCAGC was tested. Which sensor-assay potency score (higher = more potent) did it give?
A: -0.629

Q: For TTAAAGAGTAGTCTTTCACTTT, which sensor-assay potency score (higher = more potent) is on record?
A: -0.123

Q: Which sensor-assay potency score (higher = more potent) does the source give for TTTGTCAGTGGACATGAGCTTT here?
A: -0.796

Q: Which sensor-assay potency score (higher = more potent) does the source give for TTGAGTTGAGTTGCTTTCCAGA here?
A: -0.443

Q: Which sensor-assay potency score (higher = more potent) does the source give for TAGAATATGTCCTTGTTCCCAC here?
A: -0.0166

Biological target: ZZEF1
Assay: as above
Settings: shRNA

Q: For TTAGTGTTTTATACAATCCTTT, which sensor-assay potency score (higher = more potent) is on record?
A: -0.602

Q: TTAACCTCCTTACTATTCCGGT was tested. Which sensor-assay potency score (higher = more potent) did it give?
A: -0.49

Q: For TTGAGAAATCTGTAGATCCTGG, which sensor-assay potency score (higher = more potent) is on record?
A: 0.26

Q: How did the sensor-assay potency score (higher = more potent) turn out when TTCAGCTGCAGGTAGCACCAGG was run?
A: -0.559

Q: For TTTAACAGGTCACAGTAGCGAG, which sensor-assay potency score (higher = more potent) is on record?
A: -1.06

Q: For TAGCACTTTGCTACTGACTTGA, which sensor-assay potency score (higher = more potent) is on record?
A: 0.394

Q: With TTATAGGCAAACACCAACCCAC as the sequence, how does the sensor-assay potency score (higher = more potent) read?
A: -0.586

Q: For TTGAGGAGCAGGTTCTGTCTGA, which sensor-assay potency score (higher = more potent) is on record?
A: -0.0904

Q: Which sensor-assay potency score (higher = more potent) does the source give for TTCTTGTTTTAGTATCTCCATG here?
A: -1.42

Q: Which sensor-assay potency score (higher = more potent) does the source give for TTAATCTGGACATAGAGCTGAC here?
A: -0.316

Q: Which sensor-assay potency score (higher = more potent) does the source give for TTTCTTTTGAACTTATGCCCGT here?
A: -0.351
